Results filed as inconclusive are left out. Calls of active or inactive are those of the source. How the source made its calls, unless noted: active means hit-call score of the fitted dose curve at least 0.9, where 1 is the maximum; inactive means score below 0.9.

The nature of assay [1]: VALA_MIGHUV1_ScratchOnly_WoundArea: VALA Sciences human Umbilical Vein Endothelial Cell Migration (MIGHUV) Assay, Area of Scratch Wound Inhibited Recovery (AID 2284336; active means hit-call score of the fitted dose curve at least 0.9, where 1 is the maximum). The procedure, abridged:
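Wound area remaining after 24 h recovery imaged by Hoechst nuclear fluorescence in scratched HUVEC cultures, chemicals added within 30 min of scratching across a 6-point series. Gain of signal fitted against 0.1% DMSO; cytochalasin D positive control.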

Assay [2] can be described thus: VALA_TUBIPS_Antagonist_CellCount: Viability Assessment in the VALA Sciences human iPS-derived Endothelial Tubule Formation (TUBIPS) Antagonism Assay (AID 2284335; active means hit-call score of the fitted dose curve at least 0.9, where 1 is the maximum). The protocol: (§1) VALA_TUBIPS_Agonist is a cell-based, multiplexed assay that uses human iPS-derived endothelial cells (iPSC). Measurements were taken 72 hours after chemical dosing in a 96-well plate.VALA_TUBIPS_Antagonist_CellCount is the one of two assay components measured from the VALA_TUBIPS_Antagonist assay. It is designed to make measurements of viability, a form of viability reporter, as detected with fluorescence intensity signals by HCS Fluorescent Imaging technology. Data from the assay component VALA_TUBIPS_Antagonist_CellCount was analyzed at the endpoint, VALA_TUBIPS_Antagonist_CellCount, in the positive analysis fitting direction relative to DMSO as the negative control and baseline of activity. Using a type of viability reporter, loss-of-signal activity can be used to understand viability. To generalize the intended target to other relatable targets, this assay endpoint is annotated to the cell cycle intended target family, where the subfamily is cell count.
(§2) This HUVEC-HDF assay was designed to detect chemical suppression of tubulogenesis, i.e. antagonism. To measure tubulogenesis antagonism, HUVEC cells were co-cultured with HDF cells at a 1:3 ratio for 3-days in 10 ng/ml VEGF (i.e., favorable conditions with growth factors), then changed to assay medium containing 10 ng/ml VEGF and ToxCast compounds for an additional 3-day period. […]

Assay [3] in a line: VALA_TUBHUV_Agonist_TubuleLength: VALA Sciences human Umbilical Vein Endothelial Tubule Formation (TUBHUV) Agonism Assay (AID 2284337; active means hit-call score of the fitted dose curve at least 0.9, where 1 is the maximum). The procedure, abridged:
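Tubule length quantified by CD31 immunofluorescence imaging after fixation. HUVEC-HDF co-cultures (1:3) pre-grown 3 days with 10 ng/ml VEGF, then dosed 3 days in VEGF medium; 0.1 % DMSO vehicle baseline.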

Assay [4] is described as follows: VALA_TUBIPS_Agonist_CellCount: Viability Assessment in the VALA Sciences human iPS-derived Endothelial Tubule Formation (TUBIPS) Agonism Assay (AID 2284338; active means hit-call score of the fitted dose curve at least 0.9, where 1 is the maximum). The protocol: as §1, with “plate.VALA_TUBIPS_Agonist_CellCount” for “plate.VALA_TUBIPS_Antagonist_CellCount”, “VALA_TUBIPS_Agonist” for “VALA_TUBIPS_Antagonist”, “VALA_TUBIPS_Agonist_CellCount” for “VALA_TUBIPS_Antagonist_CellCount”, “VALA_TUBIPS_Agonist_CellCount,” for “VALA_TUBIPS_Antagonist_CellCount,”
as §2

Assay [5] deals with Brachyury (BRA) Protein Expression, Deisenroth Lab, TBXT (gene 6862). The experiment in a line: CCTE_Deisenroth_DEVTOX-GLR_legacy_Bra: (Legacy) CCTE's DevTox GLR-Endo Assay Evaluation of Brachyury (BRA) Protein Expression, Deisenroth Lab (AID 2284329). The procedure, abridged:
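Readout: percent Bra+ cells by high-content fluorescence imaging, Bra+ meaning mean intensity 5x BMAD over pluripotent control median. RUES2-GLR cells dosed twice over 48 h differentiation; DMSO-control median subtracted before concentration-response fitting.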

Assay [6] can be described thus: CCTE_Deisenroth_DEVTOX-GLR_legacy_CellCount: (Legacy) Viability Assessment in CCTE's DevTox GLR-Endo Assay, Deisenroth Lab (AID 2284331). To be noted: actives raise or lower the signal. The protocol:
CCTE_Deisenroth_DEVTOX-GLR_legacy assay is a cell-based, multiplex-readout assay that uses RUES2-GLR, a human pluripotent cell line, with measurements taken at 48 hours after chemical dosing in a 384-well microplateCCTE_Deisenroth_DEVTOX-GLR_legacy_CellCount is one of 4 assay components calculated from the CCTE_Deisenroth_DEVTOX-GLR_legacy assay that measures an increase in cell count. It is designed to make measurements of nuclei count, a form of cell viability, as detected with optical fluorescence microscopy by Perkin Elmer Harmony nuclei detection algorithm. The assay endpoints were analyzed with bidirectional fitting relative to 0.2% DMSO control in the DEVTOX-GLR assay.Data from the assay component CCTE_Deisenroth_DEVTOX-GLR_legacy_CellCount was analyzed into 1 assay endpoint. This assay endpoint, CCTE_Deisenroth_DEVTOX-GLR_legacy_CellCount, was analyzed with bidirectional fitting relative to DMSO as the negative control and baseline activity. Using nuclei counting, gain or loss-of-signal activity can be used to understand changes in cell viability. Furthermore, this assay endpoint can be referred to as a primary readout, because this assay has produced multiple assay endpoints where this one serves as a measure of cytotoxicity. To generalize the intended target to other relatable targets, this assay endpoint is annotated to the cell cycle intended target family, where the subfamily is cytotoxicity.
All assay protocols are aligned to the DevTox GLR-Endo assay workflow. Cells are seeded into 384-well microplates for 24 hours prior to initiating differentiation in defined media for a total duration of 48 hours. A total of two chemical exposures are administered in 24-hour intervals during the 48-hour differentiation period. At the assay termination point, cells are fixed and stained with a fluorescent dye demarcating the nucleus. […] Cell identification and mean biomarker fluorescence intensities are calculated with image analysis software to determine the total cell counts for viability assessment and the biomarker expression frequency for each lineage-dependent assay. […]

Assay [7] deals with SRY-box transcription factor 17 (SOX17) Protein Expression, Deisenroth Lab, SOX17 (gene 64321). The assay can be described thus: CCTE_Deisenroth_DEVTOX-GLR_legacy_Sox17: (Legacy) CCTE's DevTox GLR-Endo Assay Evaluation of SRY-box transcription factor 17 (SOX17) Protein Expression, Deisenroth Lab (AID 2284341). To be noted: actives raise or lower the signal. The protocol:
CCTE_Deisenroth_DEVTOX-GLR_legacy assay is a cell-based, multiplex-readout assay that uses RUES2-GLR, a human pluripotent cell line, with measurements taken at 48 hours after chemical dosing in a 384-well microplateCCTE_Deisenroth_DEVTOX-GLR_legacy_Sox17 is one of 4 assay components calculated from the CCTE_Deisenroth_DEVTOX-GLR_legacy assay and it measures an increase in the percentage of cells in an endoderm state. It is designed to make measurements of inducible reporter a form of fluorescent protein induction as detected with optical fluorescence microscopy. Percentage Sox17+ cells are determined by calculating the number of Sox17+ cells divided by cell count. A cell is Sox17+ if the cell Sox17 mean intensity is 5x BMAD above the pluripotent control median cell Sox17 mean. The assay endpoints were analyzed with bidirectional fitting relative to 0.2% DMSO control in the CCTE_Deisenroth_DEVTOX-GLR_Endo assay.Data from the assay component CCTE_Deisenroth_DEVTOX-GLR_legacy_Sox17 was analyzed into 1 assay endpoint. This assay endpoint, CCTE_Deisenroth_DEVTOX-GLR_legacy_Sox17, was analyzed with bidirectional fitting relative to DMSO as the negative control and baseline activity. Using a type of inducible reporter, gain or loss-of-signal activity can be used to understand changes in gene expression. Furthermore, this assay endpoint can be referred to as a primary readout, because this assay has produced multiple assay endpoints where this one serves as a measure of endoderm differentiation. To generalize the intended target to other relatable targets, this assay endpoint is annotated to the transcription factor intended target family, where the subfamily is SRY-related HMG-box.
All assay protocols are aligned to the DevTox GLR-Endo assay workflow. Cells are seeded into 384-well microplates for 24 hours prior to initiating differentiation in defined media for a total duration of 48 hours. A total of two chemical exposures are administered in 24-hour intervals during the 48-hour differentiation period. At the assay termination point, cells are fixed and stained with a fluorescent dye demarcating the nucleus. High-content imaging is used to acquire brightfield and fluorescent channel images across 5 fields per well. Cell identification and mean biomarker fluorescence intensities are calculated with image analysis software to determine the total cell counts for viability assessment and the biomarker expression frequency for each lineage-dependent assay. A typical experimental design tests a 10-point concentration series (1 nM - 200 uM) for 28 compounds in single technical replicate. […]

A short description of assay [8]: IUF_NPC1_cytotoxicity_72hr: Cytotoxicity Assessment at 72 hours in the Leibniz Research Institute for Environmental Medicine (IUF) Neural Progenitor Cell Proliferation Assay (NPC1) (AID 2284332; active means hit-call score of the fitted dose curve at least 0.9, where 1 is the maximum;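 further: rising LDH signal means more cytotoxicity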). The procedure, abridged: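 LDH in supernatant, resazurin→resorufin fluorescence (RFU), 72 h exposure, no re-dosing. Cells: primary hNPC spheres, one per well, EGF+FGF medium, 37C/5% CO2, pH 7.2-7.6. Fit: positive direction vs baseline and dynamic range.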

Assay [9] is described as follows: CCTE_Mundy_HCI_iCellGluta_NOG_NeuronCount: CCTE's Neurite Outgrowth Assay in iCellGluta cells for Neuron Count, Mundy Lab (AID 2284340; active means hit-call score of the fitted dose curve at least 0.9, where 1 is the maximum;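 further: cells fixed about 48 h after compound addition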). The gist of the method: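 Neuron count read by automated high-content imaging of Hoechst 33342 and betaIII-tubulin/Alexa Fluor-488 labelling in human iPSC glutamatergic neurons. Activity fitted relative to DMSO.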
Assay [10] can be described thus: CCTE_Mundy_HCI_iCellGluta_NOG_NeuriteCount: CCTE's Neurite Outgrowth Assay in iCellGluta cells for Neurite Count, Mundy Lab (AID 2284342; active means hit-call score of the fitted dose curve at least 0.9, where 1 is the maximum;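 further: chemical exposure about 48 hours starting 2 hours after plating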).

Consider `O=C(Nc1ccc(Cl)cc1)Nc1ccc(Cl)c(Cl)c1`, for which, in [1], the compound was classed as inactive.

Usually AC50 stands for the concentration giving half of the maximal activity seen. Regarding `CCCCCCCCOC(=O)c1cc(O)c(O)c(O)c1`, the call in [2] was inactive. Further, the AC50 in [3] is 50 µM (active); in [4] it was 24.2 µM (active).

For the compound `OCCO`, the compound was called inactive in assay [5], in [6] and in [7].

Turning to `CO[C@H]1/C=C/O[C@@]2(C)Oc3c(C)c(O)c4c(O)c(c(/C=N/N5CCN(C)CC5)c(O)c4c3C2=O)NC(=O)/C(C)=C\C=C\[C@H](C)[C@H](O)[C@@H](C)[C@@H](O)[C@@H](C)[C@H](OC(C)=O)[C@@H]1C`, the AC50 in assay [5] is 89.7 µM (active); in [7] it was 72.4 µM (active).

For the compound `CC/C(=C(/CC)c1ccc(O)cc1)c1ccc(O)cc1`, the concentration at half-maximal activity (AC50) in assay [5] was 1.3 µM (active); in assay [6] it was 1.54 µM (active); in assay [7], 1.24 µM (active).

As for `O=C1O[C@H]([C@@H](O)CO)C(O)=C1O`, the compound was called inactive in assay [8], in assay [9] and in assay [10].

As for `CC(C)(c1cc(Br)c(O)c(Br)c1)c1cc(Br)c(O)c(Br)c1`, the call in [8] was inactive.

With `CCCCOC(=O)c1ccc(O)cc1`, the half-maximal activity concentration (AC50) is 100 µM (active) in assay [5], 38.2 µM (active) in assay [6] and 55.3 µM (active) in assay [7].

Values taken from PubChem BioAssay (EPA / NIEHS).
